Measurements published in PubChem BioAssay (NCATS).
Activity calls are given as the source filed them.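 The calls were made as follows: active = compounds whose dose series gives a full or clear partial fitted curve of increased nuclear translocation; inconclusive = weak partial curve or effect only at the top dose; inactive = no dose-dependent translocation response.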

target: Glucocorticoid receptor (Homo sapiens) (UniProt P04150); assay: GR-GFP Redistribution (AID 450); details: U2OS GR-GFP nuclear translocation, laser cytometry, 2 h
Description: NIH Molecular Libraries Screening Centers Network [MLSCN]
NIH Chemical Genomics Center [NCGC]
The glucocorticoid receptor (GR) Redistribution assay (BioImage) enables the visualization of GR cytoplasmic to nuclear translocation by the use of a GR-GFP fusion. GR is normally cytosolic, however ligands such as dexamethasone, cause nuclear translocation where the protein binds to response elements and interacts with various co-factors to modulate transcription. Because both functional agonists and antagonists can induce nuclear translocation, this assay can detect ligands regardless of their effects on gene expression. GR-GFP expressing U20S cells were used here. Dexamethasone was the positive control for translocation and data normalization. Detection of nuclear translocation was performed in 1536-well plates using the Acumen laser scanning plate cytometer (TTP LabTech). Validation of this assay and a detailed protocol have been described.
NCGC Assay Protocol Summary:
GR-GFP U2OS cells were maintained in DMEM with Glutamax and high glucose, 1% v/v penicillin-streptomycin, and 0.5 mg/mL Geneticin. For cell culture, 10% […] fetal bovine serum (FBS) was used (Invitrogen #26140-079). For cell plating 10% dextran, charcoal-stripped FBS (Hyclone SH30068.03) was used. U2OS cells were trypsin treated, suspended in medium, and passed through a 40 um basket filter. The cells were seeded at 600 cells/5 uL/well into clear-bottom black sided 1536-well plates and incubated for approximately 20 hrs, 37degC, 5%, CO2 in a tissue culture incubator. Twenty-three nL of compound was delivered by pin tool and the plates were incubated as above for 2 hrs. The compounds were tested as a 7-point titration ranging from 46 uM to 0.6 nM. The cells were fixed using the Kalypsys Washer/Dispenser station. The fixing protocol involved aspiration of the cell media, addition of 6 uL/well of PBS, aspiration of PBS, addition of 5uL/well of 100% methanol, aspiration of methanol, and addition of 3 uL/well PBS with 1.5 uM propidium iodide (PI). The plates were read by the Acumen Explorer using a 1 x 8 um scan of the whole well area. PI fluorescence triggered the collection of PI and GFP signals. A nuclei population was defined by a 10 to 100 um width and depth filter that eliminated small and large fluorescent particles. Two subpopulations of nuclei were then defined by peak intensity of GFP fluorescence to obtain translocated and untranslocated objects. The number of translocated objects was used for data normalization.
Keywords: NIH Roadmap, MLSCN, MLI, MLSMR, sOGT, qHTS, NCGC
Potency is read from the fitted curve at half-maximal effect.

Chain of Glucocorticoid receptor (Homo sapiens) (P04150 whole entry, looked up): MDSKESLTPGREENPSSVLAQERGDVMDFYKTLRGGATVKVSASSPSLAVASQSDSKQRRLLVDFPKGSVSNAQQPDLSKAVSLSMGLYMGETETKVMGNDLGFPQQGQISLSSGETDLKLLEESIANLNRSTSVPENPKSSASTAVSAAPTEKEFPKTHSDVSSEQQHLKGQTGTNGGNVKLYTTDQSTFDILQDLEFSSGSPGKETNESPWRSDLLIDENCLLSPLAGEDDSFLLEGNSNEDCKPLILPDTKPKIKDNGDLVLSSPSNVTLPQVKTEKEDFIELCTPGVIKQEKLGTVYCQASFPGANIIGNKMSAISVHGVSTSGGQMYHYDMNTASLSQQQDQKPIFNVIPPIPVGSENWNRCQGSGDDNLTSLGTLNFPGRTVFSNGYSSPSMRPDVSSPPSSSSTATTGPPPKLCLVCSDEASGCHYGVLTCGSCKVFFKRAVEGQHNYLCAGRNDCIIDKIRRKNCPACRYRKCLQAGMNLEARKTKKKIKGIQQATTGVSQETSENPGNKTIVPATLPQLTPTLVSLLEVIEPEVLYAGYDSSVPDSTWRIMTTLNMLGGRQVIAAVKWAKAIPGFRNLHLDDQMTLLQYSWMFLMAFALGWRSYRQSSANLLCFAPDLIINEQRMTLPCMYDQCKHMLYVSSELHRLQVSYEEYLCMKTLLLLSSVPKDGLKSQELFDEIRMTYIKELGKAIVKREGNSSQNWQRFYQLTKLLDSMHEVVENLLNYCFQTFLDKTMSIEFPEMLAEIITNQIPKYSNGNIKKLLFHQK

Row | SMILES | Potency
1 | COCCn1c(=O)c(CCc2ccccc2)nc2cnc(Nc3cccc(OC)c3)nc21 | > 9.22 µM (inactive)
2 | COc1ccc(Oc2ncc3nc(-c4cccs4)c(=O)n(CCC#N)c3n2)cc1 | > 9.22 µM (inactive)
3 | NCCNC(=O)c1ccc(Cl)cc1 | > 46 µM (inactive)
4 | c1cncc(CNc2nc(-c3ccoc3)nc3ccccc23)c1 | > 46 µM (inactive)
5 | COCCn1c(=O)c(CCc2ccccc2)nc2cnc(OC)nc21 | > 9.22 µM (inactive)
6 | Cn1c(=O)c(-c2ccccc2)nc2cncnc21 | > 9.22 µM (inactive)
7 | COCCn1c(=O)c(-c2ccccc2)nc2cnc(N3CCNCC3)nc21 | > 9.22 µM (inactive)
8 | c1cncc(CNc2ncncc2-c2ccc3c(c2)OCO3)c1 | > 46 µM (inactive)
9 | CC(=O)NCCNc1nc(-c2ccccc2C(F)(F)F)nc2ccccc12 | > 46 µM (inactive)
10 | CS(=O)(=O)Nc1cccc(-c2cncnc2Nc2ccc(F)cc2)c1 | > 46 µM (inactive)
11 | COc1cccc(Cn2c(=O)c(-c3cn(C)c4ccccc34)nc3cnc(N4CCNCC4)nc32)c1 | > 9.22 µM (inactive)
12 | COc1ccc(Oc2ncc3nc(C)c(=O)n(-c4ccccc4)c3n2)cc1 | > 9.22 µM (inactive)
13 | COc1cccc(Nc2ncc3nc(-c4ccccc4)c(=O)n(C[C@H]4CCCO4)c3n2)c1 | > 9.22 µM (inactive)
14 | CN(C)c1ncnc2ccc(-c3ccccc3C#N)cc12 | > 46 µM (inactive)
15 | CNc1ncncc1-c1ccccc1OC | > 46 µM (inactive)
16 | COc1ccc(-c2nc3cnc(N4CCNCC4)nc3n(Cc3cccs3)c2=O)cc1 | > 46 µM (inactive)
17 | COc1cccc(Nc2ncc3nc(C)c(=O)n(C)c3n2)c1 | > 9.22 µM (inactive)
18 | Cc1noc(C)c1-c1cc(N2CCN(C)CC2)ncn1 | > 46 µM (inactive)
19 | CN1CCN(c2nc(-c3cccc(C#N)c3)nc3ccccc23)CC1 | > 46 µM (inactive)
20 | COCCn1c(=O)c(-c2ccc(F)cc2)nc2cnc(OC)nc21 | > 9.22 µM (inactive)

Row | SMILES | Potency
21 | O=c1cnc2cnc(N3CCNCC3)nc2n1Cc1ccc(F)cc1 | > 9.22 µM (inactive)
22 | COc1ccccc1CNc1ccnc(-c2ccoc2)n1 | > 46 µM (inactive)
23 | COc1cccc(-c2ccc3ncnc(N(C)Cc4ccco4)c3c2)c1 | > 46 µM (inactive)
24 | c1nc(N2CCNCC2)c2cc(-c3ccc4c(c3)OCO4)ccc2n1 | > 46 µM (inactive)
25 | O=c1cnc2cnc(Nc3ccccc3)nc2n1Cc1ccc(F)cc1 | > 9.22 µM (inactive)
26 | NCCn1c(=O)c(CCc2ccccc2)nc2cncnc21 | > 9.22 µM (inactive)
27 | COCCn1c(=O)c(-c2cccc(C#N)c2)nc2cnc(Oc3ccccc3)nc21 | > 9.22 µM (inactive)
28 | COc1ccc(-c2nc3cnc(N4CCNCC4)nc3n(-c3ccc(OC)cc3)c2=O)cc1 | > 9.22 µM (inactive)
29 | COCCn1c(=O)c(-c2cc(F)cc(F)c2)nc2cnc(N3CCNCC3)nc21 | > 9.22 µM (inactive)
30 | CN(C)c1ccnc(-c2cccc(NS(C)(=O)=O)c2)n1 | > 46 µM (inactive)
31 | CN(Cc1ccco1)c1cc(-c2ccoc2)ncn1 | > 46 µM (inactive)
32 | COc1ccccc1-c1nccc(NCc2cnc(C)cn2)n1 | > 46 µM (inactive)
33 | COc1ccc2c(c1)c(CC(=O)O)c(C)n2Cc1ccc(F)cc1 | > 46 µM (inactive)
34 | COc1ncc2nc(CCc3ccccc3)c(=O)n(C3CC3)c2n1 | > 9.22 µM (inactive)
35 | CN1CCN(c2ncnc3ccc(-c4ccccc4Cl)cc23)CC1 | > 46 µM (inactive)
36 | CCNc1ncc2nc(-c3ccc(OC)cc3)c(=O)n(CCOC)c2n1 | > 9.22 µM (inactive)
37 | CS(=O)(=O)Nc1cccc(-c2ccc3ncnc(NC4CC4)c3c2)c1 | > 46 µM (inactive)
38 | COc1cccc(Cn2c(=O)c(-c3cc(F)cc(F)c3)nc3cnc(N(C)C)nc32)c1 | > 9.22 µM (inactive)
39 | COc1ncc2nc(-c3cccc(C#N)c3)c(=O)n(CCC#N)c2n1 | > 9.22 µM (inactive)
40 | CCNc1ncc2nc(-c3ccc(OC)cc3)c(=O)n(C[C@H]3CCCO3)c2n1 | > 9.22 µM (inactive)
